# Cruzain noTriton – qHTS Assay for Promiscuous and Specific Inhibitors of Cruzain (without detergent) | Cruzipain (Trypanosoma cruzi), P25779 | AID 1476, 2009 | purified cruzain, Z-FR-AMC fluorescence, no detergent | actives 2.3% (n = 200,000) | Potency, µM, inactives show max response, negative = inhibition, most hits filed as inhibitors; active = well fitted curve in the direction sought with a large enough effect; inconclusive = small, poorly fitted or top-dose-only effect, or another doubt; inactive = no such curve, though single readings can be large; an effect the other way counts as inactive or inconclusive;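 also: potency is read from the fitted curve at half-maximal effect; plate controls were enzyme without inhibitor for no effect and buffer without enzyme for full effect; nearly all actives have a fitted effect of over 40% in size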
# Target sequence (P25779 123-467 limits assumed): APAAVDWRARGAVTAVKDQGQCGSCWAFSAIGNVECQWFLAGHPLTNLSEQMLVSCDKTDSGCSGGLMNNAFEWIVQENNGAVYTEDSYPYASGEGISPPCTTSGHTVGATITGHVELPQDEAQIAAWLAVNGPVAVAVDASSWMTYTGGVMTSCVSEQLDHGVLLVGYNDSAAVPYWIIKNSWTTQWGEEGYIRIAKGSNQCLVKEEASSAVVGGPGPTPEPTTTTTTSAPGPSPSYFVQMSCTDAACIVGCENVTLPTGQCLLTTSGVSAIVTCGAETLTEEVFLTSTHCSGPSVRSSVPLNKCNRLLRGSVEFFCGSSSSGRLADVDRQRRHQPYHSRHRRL
#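 Detergent-free condition (0.00005% Triton X-100) in acetate buffer pH 5.5 with DTT. 1.5 nM enzyme and compound were pre-mixed 15 min, then 2 uM Z-FR-AMC substrate added; reaction progress from fluorescence change between first and third reads (60 s).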
# Cruzain inh Det – qHTS Assay for Promiscuous and Specific Inhibitors of Cruzain (with detergent). purified cruzain, Z-FR-AMC fluorescence, 0.01% Triton. Potency, µM, for inactives: max response, negative = inhibition, hits mostly inhibitors. actives 0.43% (n = 200,000). AID 1478, 2009; active = well fitted curve in the direction sought with a large enough effect; inconclusive = small, poorly fitted or top-dose-only effect, or another doubt; inactive = no such curve, though single readings can be large; an effect the other way counts as inactive or inconclusive;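 also: potency is read from the fitted curve at half-maximal effect; plate controls were neutral wells for no effect and buffer without enzyme for full effect; nearly all actives have a fitted effect of over 40% in size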
#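 15 min RT preincubation of 1.5 nM cruzain with compound, then 2 uM Z-FR-AMC added; kinetic AMC fluorescence, 60 s delta. Triton X-100 0.01%, pH 5.5.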
# NS1 function inh – qHTS Assay for Inhibitors of Influenza NS1 Protein Function; AID 2326, 2010; Potency, µM (highest dose often 46.1 µM), inactives show at the highest dose activity, positive = more growth; actives 0.4% (n = 270,000); also: potency is read from the fitted curve at half-maximal effect; actives are rising curves; nearly all actives have a fitted effect of over 50% in size
#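 Recovery from NS1-induced slow growth read by OD600 in budding yeast switched to galactose assay medium (pH 6.0, -URA) at 1:100 dilution. Compound 23 nl per well; the matching strain lacking NS1 serves as control.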
# Flu NS1 inh – Assay for Inhibitors of Influenza NS1 Protein Function: Hit Validation. shares compounds with NS1 function inh. influenza NS1 function cell assay, 15-point titration. activity change, negative = inhibition, % at 32.9 µM. 1,400 tested, under 10 active. AID 492980, 2010; also: 0% is about no effect
# PR8 titer – Assay for Inhibitors of Influenza NS1 Protein Function: Influenza virus replication assay in MDCK cells infected with virus A/PR/8/34; actives 30% (n = 95); MDCK infected influenza A/PR/8/34, virus titer TCID50; active compounds read low; AID 504647, 2011; shares compounds with NS1 function inh; virus titer (log TCID50), log10 TCID50 at 5 µM; call rule not given here
# Starred values were filed as active, the others as inactive; ? = inconclusive; . = not tested or not shown. Only a selection was taken, and hits are over-represented in it overall. Unless noted, calls follow the shape of the full dose curve.
SMILES,Cruzain noTriton,Cruzain inh Det,NS1 function inh,Flu NS1 inh,others
Nc1nonc1-c1nc2ccccc2n1Cc1ccccc1,-15%,-7%,-43%,.,
COc1ccc(-n2cc(C(=O)Nc3cc([N+](=O)[O-])ccc3OC)c3ccccc3c2=O)cc1,5%,-4%,22µM*,9,
O=C(NC(NCc1cccnc1)C(Cl)(Cl)Cl)c1cccc2ccccc12 (stereo unspecified),-5%,-2%,-12%,.,
CCOc1ccccc1NC(=O)C(OC(=O)c1ccccc1NS(=O)(=O)c1cccs1)c1ccccc1 (stereo unspecified),?,-2%,1%,.,
Cc1cc(F)ccc1NC(=O)C1CCN(S(=O)(=O)c2ccc3c(c2)CCCC(=O)N3)CC1,-9%,-1%,4%,.,
Nc1c(Cl)cc(Cl)cc1C(=O)OCC(=O)N1CCCC1,25%,-7%,-90%,.,
CCOC(=O)c1sc2ccccc2c1S(=O)(=O)N1CCN(c2ccccc2F)CC1,-27%,-4%,.,.,
CN(C)c1ncc2ncc(=O)n(C[C@H]3CCCO3)c2n1,-8%,-10%,.,.,
N#C/C(=C(/O)CSc1nnc(Cc2cccs2)n1C1CCCCC1)c1nc2ccccc2[nH]1,-25%,-12%,18µM*,-15,
O=C(Nc1ccc(S(=O)(=O)Nc2ccccc2)cc1)C1CC1,.,.,-3%,.,
COc1ccc(/C=C\C(=O)NCc2ccc3c(c2)cc(C)n3C)cc1OC,13%,-9%,11µM*,5,PR8 titer=8.5
COc1cc(/C=N/NC(=O)c2ccc(CN3C(=O)c4cccc5cccc3c45)cc2)cc(OC)c1O,.,.,13µM*,18,
Cc1cccc(NC(=O)c2cc3c([nH]c4ccccc43)c(C)n2)c1C,?,0%,-1%,.,
COC(=O)Cc1[nH]nc2c1C(c1ccc(O)c(OC)c1)C(C#N)=C(N)O2 (stereo unspecified),.,.,10µM*,?,
CCOC(=O)c1ccc(N=C2SC(C(=O)Nc3ccccc3)CC(=O)N2C)cc1 (stereo unspecified),-3%,-9%,.,.,
Cc1ccccc1N=C1SC(CC(=O)Nc2ccc3ccccc3c2)C(=O)N1Cc1ccccn1 (stereo unspecified),?,-2%,14µM*,-13,
O=[N+]([O-])c1cc(S(=O)(=O)Nc2ccccc2)ccc1N1CCN(c2ccc(O)cc2)CC1,-30%,-7%,14µM*,6,
Cc1c(C(=O)OCC(=O)N2CC(C)OC(C)C2)oc2ccc(Br)cc12 (stereo unspecified),?,-1%,0.45µM*,?,
COc1ccc2c(c1)CCN(C(=O)CCl)C2C1C(=O)CCCC1=O (stereo unspecified),8%,-1%,8%,.,
CCCCNC(=O)CS(=O)Cc1nc(-c2cccs2)oc1C (stereo unspecified),-8%,-1%,11µM*,5,
COc1ccc(NS(=O)(=O)c2ccc3nc(COc4cccc5ccccc45)[nH]c3c2)cc1,32µM*,-2%,22µM*,8,
COc1ccc(/C=C2\SC(=O)N(CCc3nnc(N)s3)C2=O)cc1,.,.,6%,.,
C=CCN1CC(c2nc3ccccc3n2CCOc2ccccc2)CC1=O (stereo unspecified),12%,2%,?,-24,
O=C(O)CC1(CC(=O)Nc2ccc(C(F)(F)F)cc2)CCCC1,.,.,6%,.,
COc1ccc(C2=C(C)C(=O)N(Cc3ccc(C(=O)Nc4cc(C)ccc4C)cc3)S2(=O)=O)cc1,?,-8%,.,.,
SMILES,Cruzain noTriton,Cruzain inh Det,NS1 function inh,Flu NS1 inh,others
CCCOc1ccc(/C(O)=C2/C(=O)C(=O)N(c3cc(C)on3)C2c2ccc(C(=O)OC)cc2)cc1 (stereo unspecified),?,-11%,10µM*,-9,
CCCCNc1c(N2CCN(C(=O)OCC)CC2)c(=O)c1=O,9%,-2%,-7%,.,
O=C(N/N=C\c1cc(Br)ccc1O)c1ccc(S(=O)(=O)N2CCCCC2)cc1,-9%,-1%,28%,.,
NC(=O)NCCC[C@H](N)C(=O)O,-5%,-1%,.,.,
NC(=O)NC(=O)COC(=O)c1ccc(Cl)c(S(=O)(=O)N(Cc2ccccc2)c2ccc(Cl)cc2)c1,-16%,-4%,11µM*,-20,
O=C(Nc1nc(-c2ccc(Br)cc2)cs1)c1cccnc1,.,.,3%,.,
O=C(CCn1c(=O)oc2ccccc21)NCc1ccco1,.,.,-3%,.,
CCC(=O)NCCc1nc2ccccc2[nH]1,1%,1%,1%,.,
COc1ccc(OC)c(NS(=O)(=O)c2ccc(N3CCCCS3(=O)=O)cc2)c1,1%,0%,.,.,
Cc1ccc(CN2CCSc3ccc(C(=O)NCCc4ccccc4)cc32)cc1,-28%,-11%,.,.,
CCOC(=O)c1ccc(C(=O)OCC)c(NC(=S)Nc2ccc([N+](=O)[O-])cc2OC)c1,-6%,-12%,5µM*,?,
Cc1cc(C)c2nc(NNC(=O)c3cc(-c4cccs4)nc4ccccc34)sc2c1,?,2%,2%,.,
COc1cccc(C2CC(=O)Nc3cc(OC)c(OC)c(OC)c32)c1OC(C)C (stereo unspecified),2%,-5%,.,.,
Cc1ccc(OCC(=O)Nc2ccc3nc(SCC(=O)N4CCCC4)sc3c2)cc1C,-2%,-2%,.,.,
Cc1ccc(OCC(=O)NCCc2nc3ccccc3[nH]2)c(C)c1,.,.,-7%,.,
CCOC(=O)N1CCN(S(=O)(=O)N2CCCC(C(=O)NCc3ccc(OC)cc3)C2)CC1 (stereo unspecified),.,.,?,-20,
CC1(c2ccc(OCC#N)cc2)C=C(c2ccc(OCC#N)cc2)n2nc(C(F)(F)F)nc2N1 (stereo unspecified),?,-4%,10µM*,?,
COc1ccc(CNC(=O)CCCCCn2c(SCC#N)nc3cc4c(cc3c2=O)OCO4)cc1,?,4%,11µM*,-16,
O=C(Nc1ccccc1C(=O)O)c1cccc(NC(=O)c2ccccc2Br)c1,.,.,14%,.,
COc1cc(OC)c2c(-c3cccc(-c4ccc(OC(F)(F)F)cc4)c3)cc(=O)oc2c1,?,-2%,.,.,
COc1cc(NC(=O)c2cccnc2Sc2ccc(Cl)cc2)cc(OC)c1OC,-6%,-5%,7%,.,
N#C/C(=C\c1ccc(O)cc1)C(=O)NCc1cccc(Cl)c1,.,.,4%,.,
COC(=O)[C@@]1(Cc2ccc(OC)cc2)[C@H]2c3cc(C(=O)N4CCCC4)n(CCc4ccc(O)c(O)c4)c3C[C@H]2CN1C(=O)c1ccccc1,?,-2%,.,.,
c1cc(-c2ccncc2)ccn1,-5%,1%,-7%,.,
